Compounds with a hit are over-represented: about 0.41% of the library has one in this group of screens.
GAA glycogen: inhibitors or activators of human alpha-glucosidase glycogen cleavage; recombinant GAA, glycogen substrate, Amplex Red glucose oxidase fluorescence; Potency, µM (doses to about 76.4 µM), for the others: at the highest dose activity change, negative = inhibition, actives largely listed as inhibitors; hit rate 0.38% among 300,000; AID 2100;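 note: 0% = full enzyme reaction and -100% = no-enzyme basal signal; the screen sought inhibitors and activators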
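Recombinant enzyme (4 nM final) with compounds titrated up to 77 uM and bovine liver glycogen (30 ug) in citrate pH 5.0, 0.01% Tween-20, 37 C 40 min. Released glucose detected by Amplex Red/glucose oxidase (Ex 573/Em 610); AC50 from Hill fits.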
LMNA splice mod: modulators of lamin A splicing; HeLa LMNA splicing GFP/RFP minigene ratio, 48 h; Potency, µM (highest dose often 46.1 µM), for inactives: at the highest dose ratio change, negative = inhibition, usual class: inhibitors; hit rate 0.01% among 200,000; AID 1487; active = well fitted inhibition curve with a large enough effect in the signal ratio, with a control signal flat, not every such curve was filed as active; inconclusive = small, poorly fitted or top-dose-only effect, or effect the other way, or a change in a side signal; the % refers to the signal ratio
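S3 HeLa cells stably expressing lamin A-EGFP splicing minigene plus DsRed2, 600 cells/well, 48 h compound exposure at 37C. Laser-scanning cytometry; analysed as GFP (500-530 nm)/RFP (575-640 nm) total intensity ratio; 0.5% DMSO vehicle.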
aGlu spleen mod: lysosomal alpha-glucosidase (human) modulation; P10253; human spleen homogenate, 4-MU-alpha-glucoside fluorescence; Potency, µM (series often up to 79.9 µM), for the others: at the top dose activity change, negative = inhibition, hits mostly inhibitors; hit rate 0.006% among 240,000; AID 2112;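 note: 0% = enzyme with vehicle and -100% = no enzyme basal signal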
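Compounds were titrated against alpha-glucosidase in spleen homogenate at pH 5.0, with 1 mM 4-methylumbelliferyl substrate for 40 min at 37 C. Reactions were quenched with pH 10 NaOH/glycine and fluorescence measured.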
N370S GC: inhibitors or activators of N370S glucocerebrosidase for Gaucher disease. AID 2101. hit rate 0.092% among 330,000. N370S GC spleen homogenate, 4MU-glucoside fluorescence. Potency, µM (doses to about 59.4 µM), for the others: at the top dose activity change, negative = inhibition, usual class: inhibitors;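 note: 0% = full enzyme activity and -100% = no enzyme basal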
GAA inhib: blocks human lysosomal alpha-glucosidase | purified human GAA, 4-MU-alpha-glucoside fluorescence | Potency, µM (highest dose often 76.9 µM), for the others: at the top dose activity change, negative = inhibition, most hits filed as inhibitors | hit rate 0.005% among 200,000;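 note: plate controls were uninhibited enzyme wells for no effect and no-enzyme background for full effect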
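Enzyme (4 nM final) mixed with compound (up to 77 uM), then 4-MU-alpha-D-pyranoside (400 uM final) added; 20 min at room temperature, pH 5.0. Reaction stopped at pH 10, fluorescence read, AC50 derived by Hill fit.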
Numbers without * were called inactive; [ ] = dose if it differs, or a comment. Unless noted, calls come from the whole dose curve; as a rule, active = well fitted curve in the direction sought with a large enough effect; inconclusive = small, poorly fitted or top-dose-only effect, or another doubt; inactive = no such curve, though single readings can be large; an effect the other way counts as inactive or inconclusive. Unless noted, % is set by controls: 0 for no effect and ±100 for the full control effect; potency is the fitted concentration of half-maximal effect.

Cc1ccc(/C=N/c2sc3c(c2C#N)CCC3)s1 was read as GAA glycogen 28µM*, LMNA splice mod -15%, aGlu spleen mod -3%, N370S GC 6% and GAA inhib 6%.
For OCCOCCOCCO the results were LMNA splice mod -21%.
Screening COc1ccccc1CNc1nc(-c2cccnc2)nc2ccccc12 returned LMNA splice mod inconclusive, aGlu spleen mod -4% and N370S GC inconclusive.
Cc1ccc(-c2ccc(C3C4C=CCC(C)C4C(=O)N3Cc3ccccc3)c(F)c2)cc1 (centres undefined) was read as aGlu spleen mod 1% and N370S GC 0%.
For COc1cccc2c(SCC(=O)N/N=C/c3ccccc3)cc(C)nc12 the results were GAA glycogen -10%, LMNA splice mod inconclusive, aGlu spleen mod 4%, N370S GC -6% and GAA inhib -14%.
COc1cc2c3cc1OCc1c(O)c(OC)cc4c1C(Cc1ccc(cc1)Oc1cc(ccc1O)CC3N(C)CC2)N(C)CC4 (centres undefined) was read as aGlu spleen mod -12% and N370S GC -2%.
For CC1=NNC(=O)C1CC(=O)N/N=C/C(Br)=C/c1ccccc1 (centres undefined) the results were GAA glycogen inconclusive, aGlu spleen mod 12% and N370S GC -3%.
For Cn1c(-c2ccccc2)cnc1NCc1ccccc1 the results were GAA glycogen inconclusive and N370S GC -4%.
`Cc1[nH]n(-c2ccccc2)c(=O)c1Sc1ccc(Cl)cc1` gave GAA glycogen inconclusive, LMNA splice mod inconclusive, aGlu spleen mod -5%, N370S GC 16% and GAA inhib inconclusive.
For COc1ccc(C(=O)c2cn(Cc3ccccc3F)c3cc4c(cc3c2=O)OCCO4)cc1OC the results were GAA glycogen -8%[76.3 µM].
For CNC(=S)NNc1nncc2ccccc12 the results were GAA glycogen 10µM*, LMNA splice mod inconclusive, aGlu spleen mod 4%, N370S GC 7% and GAA inhib 14%.
`COc1ccc(CNc2n[nH]c(NCc3ccc(OC)c(OC)c3)n2)cc1OC` gave GAA glycogen 22µM*, LMNA splice mod -1%, aGlu spleen mod 3%, N370S GC 2% and GAA inhib 2%.
Screening Cc1cccc(Nc2cc(C)c3c(O)cccc3n2)c1C returned GAA glycogen 10µM*, LMNA splice mod inconclusive, aGlu spleen mod -1%, N370S GC -16% and GAA inhib -2%.
For NNC(=O)c1nc(-c2ccccc2)n2c1CCCCC2 the results were GAA glycogen 18µM*, LMNA splice mod 8%, aGlu spleen mod -8%, N370S GC 27% and GAA inhib 3%.
CCc1ccc(O)c(N=Cc2ccccc2O)c1 was read as GAA glycogen 11µM*, LMNA splice mod -25%, aGlu spleen mod -4%, N370S GC -7% and GAA inhib -3%.
Screening CCc1cc(=O)oc2c(C)c3c(cc12)CN(CCc1ccccc1OC)CO3 returned GAA glycogen 10%[76.3 µM].
Screening CCc1cccc(N(C)C(N)=Nc2cccc3ccccc23)c1 returned GAA glycogen -3%, LMNA splice mod inconclusive, aGlu spleen mod -9% and N370S GC 13µM*.
Screening Cc1c(N=Cc2cccnc2)c(=O)n(-c2ccccc2)n1C returned GAA glycogen inconclusive, LMNA splice mod -7%, aGlu spleen mod -8%, N370S GC 6% and GAA inhib -3%.
For CC1=Nc2ccccc2N=C(NC(=O)c2ccccc2)C1c1ccc(Cl)cc1 (centres undefined) the results were GAA glycogen inconclusive, aGlu spleen mod 2%, N370S GC 16% and GAA inhib -3%.
COc1cc(-c2nc3cnccn3c2Nc2ccc3c(c2)OCCO3)ccc1O was read as GAA glycogen 7µM*, LMNA splice mod inconclusive, aGlu spleen mod -6%, N370S GC -11% and GAA inhib -8%.
For O=C(NCc1cccnc1)Nc1ccc2c(c1)OCO2 the results were GAA glycogen 10%, aGlu spleen mod 5%, N370S GC 0% and GAA inhib -1%.
Screening CNC(=O)CSc1cn(CC(=O)N2CCCCCC2)c2ccccc12 returned GAA glycogen 50µM*.
`CCC(C=C[C@@H]1OC(=O)C=C[C@H]1C)=C[C@H](C)CC=CC(C)=C[C@@H](C)C(=O)[C@@H](C)[C@H](O)[C@@H](C)CC(C)=CC(=O)O` gave aGlu spleen mod 3%[3.15 µM] and N370S GC 1%[2.35 µM].
CCn1ccnc1CN(C)Cc1cn(-c2ccccc2)nc1-c1ccc(OC)cc1F was read as GAA glycogen 4%, aGlu spleen mod 1%, N370S GC 10% and GAA inhib -1%.
For O=C1c2cccc3cccc(c23)C(=O)N1CC1CCN(CC(O)COc2ccc3ccccc3c2)CC1 (centres undefined) the results were GAA glycogen 25µM*, LMNA splice mod 11%, aGlu spleen mod -16%, N370S GC -2% and GAA inhib -1%.
Screening O=[N+]([O-])c1ccc(CCO)cc1 returned aGlu spleen mod -2% and N370S GC 14%.
Screening Nc1c(C(=O)Nc2ccc(OC(F)(F)F)cc2)nnn1Cc1ccccc1 returned GAA glycogen -17%[76.3 µM].
For O=[N+]([O-])/C(=C\Nc1ccccc1Cl)S(=O)(=O)c1ccccc1 the results were GAA glycogen -11%, LMNA splice mod inconclusive, aGlu spleen mod -6%, N370S GC 16% and GAA inhib 6%.
Screening Cc1c(/C=N/Nc2nc3ccccc3[nH]2)c2ccccc2n1C returned GAA glycogen inconclusive, aGlu spleen mod 8% and N370S GC -15%.
`Cc1ccc2oc(=O)c(/C=C(\O)C(C)(C)C)nc2c1` gave GAA glycogen 6.3µM*, LMNA splice mod -5%[9.22 µM], aGlu spleen mod 1%, N370S GC 10% and GAA inhib -7%.
